Data on 22 molecules can be found in the antibiotic and cytotoxicity screens of Wong et al. (2023).

The whole screen tested about 39,000 compounds, of which about 1,500 (3.8%) were called active. Shown is part of a subset that was picked to be rich in actives.

The experiment concerns HSkMC (human skeletal muscle cells). Put plainly: cytotoxicity call (relative viability < 0.9). The following applies: 10 µM.
As to `C[C@@H]1CN([C@H](C)CO)C(=O)c2cccc(NC(=O)Nc3cccc4ccccc34)c2O[C@@H]1CN(C)C(=O)Nc1ccc(F)cc1`, the cytotoxicity call was “active”.

Turning to `C[C@H](CO)N1C[C@H](C)[C@@H](CN(C)C(=O)C2CCOCC2)Oc2ncc(-c3cccc(C#N)c3)cc2C1=O`, the cytotoxicity call is “inactive”. For `COc1cc2ncnc(Oc3cccc(NC(=O)Nc4cc(C(C)(C)C(F)(F)F)on4)c3)c2cc1OC` the value was “inactive”; for `O=[N+]([O-])c1ccc(NCCNCCO)cc1`, “inactive”. In the case of `Cc1ccc(S(=O)(=O)Nc2ccc3c(c2)CC(=O)N([C@@H](C)CO)C[C@@H](C)[C@@H](CN(C)Cc2ccc(Cl)c(Cl)c2)O3)cc1`, the cytotoxicity call was “active”. With `C[C@@H]1CCCCO[C@@H](CN(C)Cc2ccc(Cl)c(Cl)c2)[C@@H](C)CN([C@@H](C)CO)C(=O)c2cc(NC(=O)Nc3ccc(F)cc3)ccc2O1`, the cytotoxicity call was “inactive”. On to `C[C@@H]1CCCCO[C@@H](CN(C)Cc2ccc(C(F)(F)F)cc2)[C@H](C)CN([C@H](C)CO)C(=O)c2cc(NS(C)(=O)=O)ccc2O1`, for which the cytotoxicity call was “inactive”. For `CC(=O)[C@]1(N)Cc2c(O)c3c(c(O)c2[C@@H](O[C@H]2C[C@H](O)[C@H](O)CO2)C1)C(=O)c1ccccc1C3=O` the value was “active”; for `C[C@@H]1CN([C@H](C)CO)C(=O)c2cc(NC(=O)c3ccncc3)ccc2O[C@H]1CN(C)S(=O)(=O)c1ccc(F)cc1`, “inactive”. Regarding `C[C@@H]1CN([C@H](C)CO)C(=O)c2c(c3ccccc3n2C)-c2ccccc2CO[C@H]1CN(C)C(=O)Nc1cccc(C(F)(F)F)c1`, the cytotoxicity call was “inactive”. For `C=CCC[C@H](Cc1ccc(F)cc1)C(=O)OC[C@@H](Cc1c[nH]c2ccccc12)NC(=O)[C@@H](CC=C)CC(=O)N(CCO)Cc1ccccc1` the value was “inactive”; for `CC(C)NC(=O)N(C)C[C@@H]1OCCCC[C@H](C)Oc2ccc(NC(=O)Nc3ccc(C(F)(F)F)cc3)cc2C(=O)N([C@@H](C)CO)C[C@@H]1C`, “active”; for `C[C@@H]1CCCCO[C@H](CN(C)Cc2ccncc2)[C@H](C)CN([C@@H](C)CO)C(=O)c2cc(NC(=O)Nc3ccc(F)cc3)ccc2O1`, “inactive”.

`C[C@H](CO)N1C[C@H](C)[C@H](CN(C)Cc2ccc(Oc3ccccc3)cc2)Oc2ccc(NC(=O)Nc3ccc(C(F)(F)F)cc3)cc2CC1=O`: the cytotoxicity call is “active”. `C=CCC[C@H](Cc1ccc(F)cc1)C(=O)OC[C@@H](NC(=O)[C@H](CC=C)CC(=O)N(CCO)Cc1ccccc1)c1ccccc1`: the cytotoxicity call is “inactive”. The value for `C[C@@H]1CN([C@H](C)CO)C(=O)Cc2cc(NC(=O)Nc3ccc(C(F)(F)F)cc3)ccc2O[C@@H]1CN(C)CC1CCCCC1` was “active”. The value for `O=C(C[C@@H]1C[C@H]2c3cc(NC(=O)c4ccc5c(c4)OCO5)ccc3O[C@H]2[C@@H](CO)O1)NCc1ccc(Oc2ccccc2)cc1` was “inactive”; that for `C[C@@H]1CN([C@H](C)CO)C(=O)c2cc(NC(=O)Nc3ccc(C(F)(F)F)cc3)ccc2O[C@H]1CN(C)Cc1ccc(-c2ccccc2)cc1` was “active”. In the case of `C[C@H](CO)N1C[C@H](C)[C@H](CN(C)C(=O)Nc2cccc3ccccc23)Oc2ccc(NC(=O)Nc3ccc(F)cc3)cc2C1=O`, the cytotoxicity call is “inactive”. The value for `Cc1noc(C)c1NC(=O)Nc1ccc2c(c1)C(=O)N([C@H](C)CO)C[C@@H](C)[C@H](CN(C)Cc1ccc(Cl)c(Cl)c1)OCCCC[C@@H](C)O2` was “inactive”; that for `CCc1ccc(NC(=O)C2CCN(S(=O)(=O)c3c(C)[nH]c(=O)[nH]c3=O)CC2)cc1` was “inactive”.

As for `Cc1ccc(S(=O)(=O)N(C)C[C@H]2Oc3c(NC(=O)Nc4ccc(C(F)(F)F)cc4)cccc3C(=O)N([C@@H](C)CO)C[C@@H]2C)cc1`, the cytotoxicity call is “inactive”.
